# ERb coact inh = blocks coactivator binding to human estrogen receptor beta; inhibition, % at 25.6 µM; Q92731; hit rate 1.3% among 86,000; TR-FRET ER-beta LBD / SRC1-Cy5 peptide binding; receptor agonist-loaded with 1 µM estradiol;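 active means compounds whose percent inhibition of the receptor-coactivator binding signal exceeds about 50% in the single-dose screen, limit read from the data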;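 further: 0% = receptor plus peptide wells without compound and 100% = peptide-only wells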
# ERa SRC1 inh = blocks coactivator binding to human estrogen receptor alpha | hit rate 1.7% among 86,000 | inhibition, % at 25.6 µM | TR-FRET ER-alpha LBD / SRC-1 peptide, estradiol-bound | P03372; in the data active means inhibition above about 50%;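 further: 0% = receptor plus peptide control and 100% = peptide only without receptor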
# Candida biofilm = kills Candida albicans biofilms | hit rate 0.14% among 85,000 | C. albicans biofilm + clotrimazole, Alamar Blue | inhibition, % at 6 µM;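 active means inhibition above 20%; inactive means inhibition below 20%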;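 further: preformed 24 hr biofilms exposed to compound for 48 hr; 0% = biofilm without compound and 100% = blank killed by clotrimazole plus chlorhexidine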
# F-actin modifier = alters cytoskeleton assembly in HUVEC cells. HUVEC TNFa F-actin phalloidin imaging, high content. inhibition, % at 2 µM. hit rate 0.18% among 91,000;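 active means inhibition above the batch mean plus 3 SD and confirmed as a hit by visual image inspection, cut at about 30% in these data, passing the limit was not always enough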
# ERa coact pot = enhances coactivator binding to human estrogen receptor alpha; coactivator binding (% of control), % at 25.6 µM; hit rate 1.3% among 86,000; TR-FRET ERalpha-LBD/SRC-Cy5 coactivator binding, 2 h; 100 = basal binding, no effect; in the data active means activity above about 200%;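 further: binding measured in presence of low estradiol as agonist stimulus; 0% = peptide alone without receptor and 100% = receptor with peptide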
# E-sel TNF inh = TNF alpha driven E-selectin expression inhibition. HUVEC TNFa-induced E-selectin immunofluorescence, high content. inhibition, % at 2 µM. hit rate 0.71% among 120,000;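 active means inhibition above the batch mean plus 3 SD, and confirmed as a hit on visual image review, cut at about 43% in these data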;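 further: 0% = TNF-stimulated DMSO wells and 100% = unstimulated control wells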
# * marks the source's active call; other numbers are inactive results; . = no result given; [ ] = dose if it differs, or a comment. In the library only some 2.9% were active in any assay of this set; here they are far more common.
SMILES,ERb coact inh,ERa SRC1 inh,Candida biofilm,F-actin modifier,ERa coact pot,E-sel TNF inh
CCCc1cc(=O)[nH]c(SCC(=O)N(C)C2CCS(=O)(=O)C2)n1 (stereo not given),-4,2,-5,-13,88,3
CC1(C)C(=O)Nc2ccccc2N1C(=O)COC(=O)C12CC3CC(CC(O)(C3)C1)C2,78*[fluorescence artefact?],88*[fluorescence artefact?],6,0,54,-31
CN1CCCCC1=NCCCn1cnc2c1c(=O)n(C)c(=O)n2C,.,.,.,-7,.,-33
COc1cc(C(=O)Nc2ccc(-c3nc4cc(C)ccc4o3)c(O)c2)cc(OC)c1OC,16,11,3,2,246*,-3
COc1ccc(OCC(=O)NCCCN2CCOCC2)cc1,-8,-8,2,17,99,-6
CCCOC(=O)CSc1nc(N)c(C#N)c(-c2ccco2)c1C#N,22,4,6,-12,120,42
COC(=O)c1ccc(CSc2nc3c(cnn3-c3ccc(F)cc3)c(=O)[nH]2)o1,21,-21,9,1,517*,16
Cn1cnnc1SCC(=O)Nc1sc2c(c1C(N)=O)CCC2,93*[fluorescence artefact?],94*[fluorescence artefact?],-1,.,13,.
CC(C)Sc1nc2c(c(=O)n1C)SC(C)C2 (stereo not given),6,-9,-3,.,103,-53
O=C(Cc1cccs1)Nc1ccc(S(=O)(=O)Nc2ncccn2)cc1,84*,88*[fluorescence artefact?],7,-5,22,.
CCN(CC)c1ccc(/C=c2\sc3nnc(-c4ccccc4Cl)n3c2=O)cc1,-3,-2,6,.,147,11
COc1ccc(CN(CC(=O)NCC2CCCO2)C(=O)CNS(=O)(=O)c2ccc(C)cc2)cc1 (stereo not given),-3,6,1,-1,127,-19
COCCNC(=S)NNc1ccccc1[N+](=O)[O-],.,.,.,.,.,15
Cc1cccc(OCc2nnc(SCc3cc(=O)n4cc(Br)ccc4n3)o2)c1,17,0,0,.,203*,.
COc1ccc(N2CSC3=C(C#N)C(c4cccs4)CC(=O)N3C2)cc1 (stereo not given),41,54*[fluorescence artefact?],-11,.,69,-31
COc1ccc(C2c3c(oc4ccccc4c3=O)C(=O)N2c2ccccn2)cc1OC (stereo not given),8,3,1,.,116,.
COc1cc(C2c3c(oc4ccc(Cl)cc4c3=O)C(=O)N2Cc2ccco2)cc(OC)c1OC (stereo not given),44,56*,6,.,23,.
CCCCc1cc(=O)oc2cc(OCC(=O)N3CCc4ccccc43)ccc12,15,18,2,4,200*,15
O=c1c2ccccc2nc2n1CCCCN2,12,80*,8,-7,82,21
O=c1ccc2cc3c([nH]c4ccc(Br)cc43)oc-2c1O,74*[fluorescence artefact?],72*[fluorescence artefact?],-2,.,19,9
